# About 390 (8.9%) of roughly 4,400 compounds showed an effect of 50% or more. Only a selection was taken, and strong results are over-represented in it overall.
# System: Trypanosoma brucei
# Experiment: DNDI: Inhibition of Human African Trypanosomiasis, SBRI 427, in vitro at 2 ug.mL-1
# Assay type: functional
row,Compound,% inhibition
1,Cc1ccc(-c2nc(CNC(c3ccccc3)c3ccccc3)co2)cc1,-9%
2,Cc1ccc(-c2nc(CNc3cc(C)nn3-c3ccccc3)co2)cc1,10%
3,Cc1cc(C)cc(CN/C(=N\O)c2ccc(Oc3cc(Cl)ccc3Cl)nc2)c1,-11%
4,O/N=C(\NC1CCCCC1)c1cccnc1Oc1ccc2ccccc2c1,99%
5,CC(C)c1ccc(Oc2ncccc2/C(=N/O)NC2CCc3ccccc32)cc1 (centres undefined),100%
6,COC(=O)C1CCN(Cc2coc(-c3ccc(O)cc3)n2)CC1,-3%
7,O/N=C(/c1cccnc1Oc1c(F)cccc1F)N1CCC2CCCCC2C1 (centres undefined),-13%
8,Cc1ccc(/C(=N/O)NC2CCC2)c(Oc2ccc3ccccc3c2)n1,7%
9,Cc1cc(C)cc(Oc2ccc(/C(=N/O)N3C(C)CCC3C)cn2)c1 (centres undefined),6%
10,O/N=C(\NCc1cccs1)c1ccc(Oc2c(F)c(F)cc(F)c2F)nc1,1%
11,Clc1ccc(-c2nc(CN3CCN(c4ncccn4)CC3)co2)c(Cl)c1,58%
12,COCCN(CCOC)Cc1coc(-c2ccc(O)cc2)n1,38%
13,CSc1ccc(Oc2ncccc2/C(N)=N/O)cc1C,17%
14,CC1CC(N/C(=N\O)c2cccnc2Oc2c(F)c(F)cc(F)c2F)CC(C)(C)C1 (centres undefined),-10%
15,O/N=C(/c1ccc(Oc2cccc3c2CCCC3)nc1)N1CCOCC1,15%
16,COc1ccc(-c2nc(CNCc3ccc(C(C)(C)C)cc3)co2)cc1,4%
17,COCC(C)N/C(=N\O)c1ccnc(Oc2ccc(F)c(Cl)c2)c1 (centres undefined),99%
18,Clc1ccccc1-c1nc(CNCc2ccco2)co1,-7%
19,C=CCN1CCN(/C(=N\O)c2ccc(C)nc2OCc2ccccc2F)CC1,3%
20,CC(NCc1coc(-c2ccc(OC(F)(F)F)cc2)n1)c1cccc2ccccc12 (centres undefined),-34%
21,Cc1cccc(Oc2ccc(/C(=N/O)NCc3cccnc3)cn2)c1,12%
22,CC1CC(N/C(=N\O)c2cccnc2Oc2c(F)cccc2F)CC(C)(C)C1 (centres undefined),98%
23,Cc1ccc(/C(=N/O)NCc2cccnc2)c(Oc2c(F)c(F)cc(F)c2F)n1,35%
24,CCN(CC)CCNCc1coc(-c2ccccc2Cl)n1,-11%
25,CSc1ccc(Oc2nc(C)ccc2/C(=N/O)NC(C)C)cc1,-8%
26,O/N=C(/c1ccc(Oc2cc(Cl)ccc2Cl)nc1)N1CCSCC1,-11%
27,O/N=C(\NC1CCCCC1)c1ccc(Oc2cc(Cl)ccc2Cl)nc1,98%
28,COc1ccc(CN/C(=N\O)c2cccnc2Oc2ccc(SC)c(C)c2)cc1,4%
29,Cc1cc(N)nn1Cc1coc(-c2cccc3ccccc23)n1,25%
